{"source": "PubChem BioAssay (NCATS)", "assay": "qHTS drug screen for cell cycle checkpoint inhibitors in PARPi-resistant BRCA-mutant ovarian cancer cell lines. (AID 1963452)", "conditions": "PEO1/OlaR viability, CellTiter-Glo luminescence, 96 h, stronger effect = lower value", "in_short": "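PEO1, PEO4 and PEO1/OlaR ovarian cancer cells, 600 per well, exposed 96 h at 37C to a dilution series. Viability read by CellTiter-Glo luminescence, normalized to DMSO and empty wells; activity summarized as Z-AUC.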", "key": {"[1]": {"conditions": "measured here: PEO1 parental Z-AUC"}}, "note": "Calls of active or inactive are those of the source. The call rests on the fitted dose curve.", "data": [{"compound": "Cc1ncc(-c2ccnc(Nc3ccc(S(C)(=O)=O)cc3)n2)n1C(C)C", "values": [{"measurement": "Z-AUC", "value": "-1.39 (inactive)"}, {"measurement": "Z-AUC", "setting": "[1]", "value": -0.968}, {"measurement": "Z-AUC", "setting": "measured here: PEO4 Z-AUC", "value": -1.44}]}, {"compound": "c1cc(N[C@@H]2CCNC2)nc(-c2cnc3ccc(-c4cn[nH]c4)cn23)c1", "values": [{"measurement": "Z-AUC", "value": "-1.39 (inactive)"}, {"measurement": "Z-AUC", "setting": "[1]", "value": -0.698}, {"measurement": "Z-AUC", "setting": "measured here: PEO4 Z-AUC", "value": -0.866}]}, {"compound": "COc1cc2ncnc(Nc3cccc(Br)c3)c2cc1OC", "values": [{"measurement": "Z-AUC", "value": "0.281 (inactive)"}, {"measurement": "Z-AUC", "setting": "[1]", "value": 0.586}, {"measurement": "Z-AUC", "setting": "measured here: PEO4 Z-AUC", "value": 0.428}]}, {"compound": "COc1cc(CCc2cc(NC(=O)c3ccc(N4C[C@@H](C)N[C@@H](C)C4)cc3)n[nH]2)cc(OC)c1", "values": [{"measurement": "Z-AUC", "value": "-1.36 (inactive)"}, {"measurement": "Z-AUC", "setting": "[1]", "value": -0.945}, {"measurement": "Z-AUC", "setting": "measured here: PEO4 Z-AUC", "value": -0.842}]}, {"compound": "Cn1cnc(=N)c2[nH]cnc21", "values": [{"measurement": "Z-AUC", "value": "1.05 (inactive)"}, {"measurement": "Z-AUC", "setting": "[1]", "value": 0.768}, {"measurement": "Z-AUC", "setting": "measured here: PEO4 Z-AUC", "value": 0.897}]}, {"compound": "CCS(=O)(=O)Nc1ccc2[nH]c(O)c(C(=Nc3ccc(CN4CCCCC4)cc3)c3ccccc3)c2c1", "values": [{"measurement": "Z-AUC", "value": "-1.37 (inactive)"}, {"measurement": "Z-AUC", "setting": "[1]", "value": -1.2}, {"measurement": "Z-AUC", "setting": "measured here: PEO4 Z-AUC", "value": -1.32}]}, {"compound": "COc1cc(C(=O)NC2CCN(C)CC2)ccc1Nc1ncc2c(n1)N(C1CCCC1)CCC(=O)N2C(C)C", "values": [{"measurement": "Z-AUC", "value": "-0.77 (inactive)"}, {"measurement": "Z-AUC", "setting": "[1]", "value": 0.079}, {"measurement": "Z-AUC", "setting": "measured here: PEO4 Z-AUC", "value": -0.318}]}, {"compound": "N#Cc1c(C2CCNCC2)cc(-c2c(O)cccc2OCC2CC2)nc1N", "values": [{"measurement": "Z-AUC", "value": "0.339 (inactive)"}, {"measurement": "Z-AUC", "setting": "[1]", "value": 0.598}, {"measurement": "Z-AUC", "setting": "measured here: PEO4 Z-AUC", "value": 0.733}]}, {"compound": "CCCCOc1ccc(C(=O)Nc2ccc(F)cc2F)cc1", "values": [{"measurement": "Z-AUC", "value": "-0.387 (inactive)"}, {"measurement": "Z-AUC", "setting": "[1]", "value": -0.847}, {"measurement": "Z-AUC", "setting": "measured here: PEO4 Z-AUC", "value": -0.905}]}, {"compound": "Cc1cc(Nc2ncc3c(n2)N(C)C(=O)N(c2cc(NC(=O)c4cccc(C(F)(F)F)c4)ccc2C)C3)n(C)n1", "values": [{"measurement": "Z-AUC", "value": "-1.62 (inactive)"}, {"measurement": "Z-AUC", "setting": "[1]", "value": -1.69}, {"measurement": "Z-AUC", "setting": "measured here: PEO4 Z-AUC", "value": -1.33}]}, {"compound": "CCOC(=O)C=C[C@H](C[C@@H]1CCNC1=O)NC(=O)[C@@H](CC(=O)[C@@H](NC(=O)c1cc(C)on1)C(C)C)Cc1ccc(F)cc1", "values": [{"measurement": "Z-AUC", "value": "-0.315 (inactive)"}, {"measurement": "Z-AUC", "setting": "[1]", "value": -0.169}, {"measurement": "Z-AUC", "setting": "measured here: PEO4 Z-AUC", "value": 0.164}]}]}
